Compound activity deposited in PubChem by several laboratories.
TMEM16A inh: TMEM16A chloride channel inhibitors, primary screen, cell-based, HTS | HEK293 TMEM16A/YFP iodide influx fluorescence, ionomycin | hit rate 1.2% among 310,000 | normalized B-score (activity score, 25-100; higher = stronger inhibition) at 10 µM | AID 588511, 2011;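 active = ratio plate-corrected score three or more library SD toward inhibition, starting fluorescence score within five deviations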;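 note: score derived from kinetic fluorescence span divided by baseline fluorescence per well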
TLR9-MyD88 inh: inhibitors of TLR9-MyD88 association in cells, primary screen, cell-based, CHO, BLA complementation, fluorescence; CCF4 FRET ratio; Toll-like receptor 9 (Homo sapiens) + Myeloid differentiation primary response protein …; hit rate 0.21% among 340,000; inhibition, % at 4.98 µM; AID 504734, 2011;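 active = inhibition above the mean over all tested compounds plus 3 SD, cut at about 21% in these data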
GRK2 aptamer HTS: compounds blocking aptamer binding on GRK2 – biochemical, human GRK2, bead flow cytometry, HTS, primary screen; hit rate 0.59% among 330,000; inhibition of aptamer binding, % at 10 µM; FAM-aptamer displacement from GRK2; AID 488847, 2010; Beta-adrenergic receptor kinase 1 (Homo sapiens), P25098;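 active = inhibition of aptamer binding above 40%, roughly 3 SD of noise, on plates passing a quality check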;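 note: median bead fluorescence of bound FAM aptamer so fluorescent compounds give negative values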
TMEM16A act: TMEM16A chloride channel activators or potentiators, primary screen, cell-based, HTS. B-score at 10 µM. HEK293 TMEM16A/YFP-H148Q/I152L, iodide quench fluorescence; active compounds read low. hit rate 0.3% among 340,000;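 active = fluorescence-ratio B-score plate-corrected deviation score at least 3 library SD below zero, with starting fluorescence score within 5 deviations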;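 note: channel opened by trigger with iodide after compound preincubation; score built on the fluorescence ratio of max minus min over baseline; more negative score means more quench and so TMEM16A activation or potentiation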
TLR4-MyD88 BLA: inhibitors of TLR4-MyD88 association in cells, primary screen, cell-based, HeLa CL3-4, BLA complementation, FRET ratio; Toll-like receptor 4 (Homo sapiens) + Myeloid differentiation primary response protein …; HeLa CL3-4 TLR4/MyD88 BLA complementation; inhibition, % at 8.4 µM; hit rate 0.18% among 200,000; in the data active = inhibition above about 25%
NOD2-RIPK2 inh: NOD2-RIPK2 binding disruptors in cells, primary screen, fluorescence, CHO cells, BLA complementation; inhibition, % at 4.98 µM; AID 624267, 2012; Receptor-interacting serine/threonine-protein kinase 2 (Homo sapiens), O43353; CCF4 ratio; hit rate 0.38% among 360,000; in the data active = inhibition above about 21%
TMEM16A reconf: TMEM16A chloride channel inhibitors, confirmation, cell-based, re-confirmation; hit rate 39% among 2,300; shares compounds with TMEM16A inh; AID 652189, 2013; HEK293 TMEM16A/YFP-H148Q, iodide quench fluorescence; ionomycin added to raise cell calcium; inhibition, % at 10 µM;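 active = mean duplicate percent inhibition, scaled so buffer wells are 0 and the reference blocker 100, over three buffer SD above buffer mean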
HEK293 Ca mobil: calcium mobilization in TMEM16A/YFP HEK293 cells, confirmation, counter-screen for TMEM16A inhibitor project. AID 652231, 2013. shares compounds with TMEM16A inh. Fluo4 calcium mobilization. hit rate 2% among 2,300. calcium response (% of ionomycin), % at 10 µM;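 active = duplicate-averaged calcium signal over 20% of the ionomycin maximum, relative to buffer baseline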;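 note: each well's signal is peak minus trough fluorescence divided by its pre-addition baseline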
Parental YFP cnt: iodide YFP quench changes in parental YFP-HEK293, counter-screen for TMEM16A inhibitor project, cell-based; shares compounds with TMEM16A inh; ionomycin; YFP ratio F(max-min)/F0 at 10 µM; 2,300 tested, under 10 active;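 active = yellow fluorescent protein signal ratio exceeding the buffer control mean by over 5 SD of those controls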;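 note: ratio is mean of duplicate wells from kinetic YFP trace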
ClC-1 rat inh: ClC-1 chloride channel inhibition, selectivity assay for TMEM16A inhibitor project, cell-based, voltage-dependent ClC-1. 2,300 tested, under 10 active. CHO ClC-1-YFP, iodide influx fluorescence quench; iodide control reads 0, buffer control 100. shares compounds with TMEM16A inh. ratio percent, % at 10 µM;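 active = duplicate-mean ratio percent above the mean of iodide-only control wells, which defines zero, plus 5 of their SD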;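 note: higher percent means stronger block of ClC-1 iodide influx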
Target sequence (P35524 whole entry, looked up): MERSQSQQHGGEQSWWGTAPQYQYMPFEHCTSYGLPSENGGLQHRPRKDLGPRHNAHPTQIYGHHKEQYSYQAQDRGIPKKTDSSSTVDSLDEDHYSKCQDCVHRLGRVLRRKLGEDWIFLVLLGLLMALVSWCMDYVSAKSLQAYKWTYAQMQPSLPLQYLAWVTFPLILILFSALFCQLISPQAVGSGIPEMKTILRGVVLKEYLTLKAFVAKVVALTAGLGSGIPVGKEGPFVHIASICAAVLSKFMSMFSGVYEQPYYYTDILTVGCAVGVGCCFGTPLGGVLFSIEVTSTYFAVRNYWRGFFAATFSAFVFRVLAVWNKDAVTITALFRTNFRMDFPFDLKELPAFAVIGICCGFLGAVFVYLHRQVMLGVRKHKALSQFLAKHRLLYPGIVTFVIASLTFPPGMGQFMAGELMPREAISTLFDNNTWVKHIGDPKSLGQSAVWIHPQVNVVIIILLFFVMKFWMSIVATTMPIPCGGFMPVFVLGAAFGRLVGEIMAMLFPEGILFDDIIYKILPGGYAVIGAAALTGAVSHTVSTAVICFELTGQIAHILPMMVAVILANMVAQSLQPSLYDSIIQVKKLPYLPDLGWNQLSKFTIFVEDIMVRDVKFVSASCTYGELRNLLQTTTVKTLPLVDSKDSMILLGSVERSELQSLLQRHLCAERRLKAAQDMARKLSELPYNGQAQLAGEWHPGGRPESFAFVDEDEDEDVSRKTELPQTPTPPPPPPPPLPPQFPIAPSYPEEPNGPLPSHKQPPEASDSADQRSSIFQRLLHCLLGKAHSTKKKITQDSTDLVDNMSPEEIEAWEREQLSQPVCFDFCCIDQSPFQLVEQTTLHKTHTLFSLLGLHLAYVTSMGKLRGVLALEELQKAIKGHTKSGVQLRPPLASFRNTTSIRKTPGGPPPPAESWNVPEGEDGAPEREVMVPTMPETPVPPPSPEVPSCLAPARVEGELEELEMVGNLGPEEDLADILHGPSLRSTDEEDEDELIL
Of the large screens only hits and unclear results are named; the others gave an inactive call (follow-up assays come after a bar, where shown). Most compounds without a hit are left out; they make up all but 2.2% or so of the library.

CCOc1ccccc1NC(=O)Cn1c(=O)oc2ccccc21	none
COc1ccccc1OCC(=O)Nc1cc(S(=O)(=O)N2CCOCC2)ccc1N1CCCCC1	none (no result: TMEM16A inh, TLR4-MyD88 BLA)
Fc1ccc(NC(=S)NNc2ncc(C(F)(F)F)cc2Cl)c(F)c1	TMEM16A inh 25 | TMEM16A reconf 30.0% | HEK293 Ca mobil inactive | Parental YFP cnt inactive | ClC-1 rat inh inactive
CCOC(=O)C(=C1Nc2ccccc2N1)n1c(-c2cccnc2)nc2ccccc21	none (no result: TMEM16A inh, TLR9-MyD88 inh, GRK2 aptamer HTS, TMEM16A act, TLR4-MyD88 BLA)
CC(=O)N1CCN(C(=O)CN2C(=O)NC(C)(c3ccc4ccccc4c3)C2=O)CC1 (centres undefined)	none (no result: TMEM16A inh, TLR4-MyD88 BLA)
O=C(CCC1COc2ccccc2O1)NCc1ccccc1 (centres undefined)	TMEM16A inh 100 | TMEM16A reconf inactive | HEK293 Ca mobil inactive | Parental YFP cnt inactive | ClC-1 rat inh inactive
COCC(N)(c1ccccc1)c1nc2ccccc2n1C (centres undefined)	TMEM16A inh 25 | TMEM16A reconf inactive | HEK293 Ca mobil inactive | Parental YFP cnt inactive | ClC-1 rat inh inactive
Cc1ccccc1OCC(=O)N(Cc1ccc(N(C)C)cc1)C1CCS(=O)(=O)C1 (centres undefined)	TMEM16A inh 100 | TMEM16A reconf inactive | HEK293 Ca mobil inactive | Parental YFP cnt inactive | ClC-1 rat inh inactive
Cc1cc(C)c(C#N)c(SCc2ccccc2)n1	TMEM16A inh 25 | TMEM16A reconf inactive | HEK293 Ca mobil inactive | Parental YFP cnt inactive | ClC-1 rat inh inactive
Cc1cc(C)c(C#N)c(SCc2ccccc2C)n1	TMEM16A inh 25 | TMEM16A reconf inactive | HEK293 Ca mobil inactive | Parental YFP cnt inactive | ClC-1 rat inh inactive
Oc1ccccc1CNc1cnc2ccccc2c1	TMEM16A inh 100 | TMEM16A reconf inactive | HEK293 Ca mobil inactive | Parental YFP cnt inactive | ClC-1 rat inh inactive
CCCCCCNC(=O)CC(c1ccccc1)c1cc(Br)ccc1O (centres undefined)	TMEM16A inh 100 | TMEM16A reconf 47% | HEK293 Ca mobil inactive | Parental YFP cnt inactive | ClC-1 rat inh inactive
Cc1ccc(C(=O)NCCC(=O)NCc2cc(=O)n(C)c(=O)n2C)cc1	none (no result: TLR4-MyD88 BLA)
CN(C)c1ccc(N=Nc2ccccc2C(=O)OCC(=O)NCC2CCCCC2)cc1	TMEM16A inh 100 | TMEM16A reconf inactive | HEK293 Ca mobil inactive | Parental YFP cnt inactive | ClC-1 rat inh inactive
N#C/C(=N\Nc1ccc(F)cc1)C(=O)C1CC1	TMEM16A inh 25 (no result: TLR9-MyD88 inh, TLR4-MyD88 BLA) | TMEM16A reconf 26.0% | HEK293 Ca mobil inactive | Parental YFP cnt inactive | ClC-1 rat inh inactive
CC(OC(=O)c1ccccc1Nc1ccc(SC(F)F)cc1)C(N)=O (centres undefined)	TMEM16A inh 25 | TMEM16A reconf inactive | HEK293 Ca mobil inactive | Parental YFP cnt inactive | ClC-1 rat inh inactive
CCC(O)C1CCN(C(=O)c2cc(COc3ccc4ncccc4c3)on2)CC1 (centres undefined)	TMEM16A inh 100 (no result: TLR9-MyD88 inh) | TMEM16A reconf inactive | HEK293 Ca mobil inactive | Parental YFP cnt inactive | ClC-1 rat inh inactive
CCOC(=O)N1CCN(c2nc3ccccc3nc2C(C#N)S(=O)(=O)c2ccc(C)cc2)CC1 (centres undefined)	TMEM16A inh 100 | TMEM16A reconf 76.0% | HEK293 Ca mobil inactive | Parental YFP cnt inactive | ClC-1 rat inh inactive
CN(C(=O)CN1C(=O)c2ccc([N+](=O)[O-])cc2C1=O)C1CCCCC1	none (no result: TMEM16A inh, TLR4-MyD88 BLA)
Cc1ccc(SCCNC(=S)Nc2ccc(C)c(C)c2)cc1	TMEM16A inh 100 | TMEM16A reconf 25.5% | HEK293 Ca mobil inactive | Parental YFP cnt inactive | ClC-1 rat inh inactive
Cc1nc2c(cc(Oc3ccc(S(=O)(=O)N4CCOCC4)cn3)c3ccsc32)s1	TMEM16A inh 25 | TMEM16A reconf inactive | HEK293 Ca mobil inactive | Parental YFP cnt inactive | ClC-1 rat inh inactive
O=c1ccc2cccc([N+](=O)[O-])c2[nH]1	none (no result: TMEM16A inh, TLR9-MyD88 inh, GRK2 aptamer HTS, TMEM16A act, TLR4-MyD88 BLA)
O=S(=O)(NC(=NCCc1ccc(Cl)cc1)c1ccccc1Cl)c1cccs1	none
O=C(CC(Cc1ccccc1)c1ccco1)NC1CCCCC1 (centres undefined)	none | TMEM16A reconf inactive | HEK293 Ca mobil inactive | Parental YFP cnt inactive | ClC-1 rat inh inactive
Cc1cccc(C)c1NC(=O)CSc1ncnc2[nH]ncc12	none (no result: TMEM16A inh, TLR4-MyD88 BLA)
O=C(OCc1ccccn1)c1ccc(COc2ccc3ccccc3c2)o1	TMEM16A inh 25 (no result: TLR4-MyD88 BLA) | TMEM16A reconf 32% | HEK293 Ca mobil inactive | Parental YFP cnt inactive | ClC-1 rat inh inactive
CCc1ccc(CCC(=O)N2CCN(S(=O)(=O)c3sc(C(=O)O)c(C)c3C(=O)O)CC2)cc1	none (no result: TMEM16A inh, GRK2 aptamer HTS, TLR4-MyD88 BLA)
COc1cc2[nH]c3c(=O)n4c(nc3c2cc1OC)SCCC4	none
Cc1ccc(-c2nc(CS(=O)(=O)CC(=O)N3CCc4ccccc4C3)c(C)o2)cc1	TMEM16A inh 25 | TMEM16A reconf 26% | HEK293 Ca mobil inactive | Parental YFP cnt inactive | ClC-1 rat inh inactive
Cc1cccc(CN2CCN(Cc3nc4c(s3)CCCC4)CC2CCO)n1 (centres undefined)	none
CCOc1cc(/C=C2\N=C(SC)SC2=O)cc([N+](=O)[O-])c1OC(C)=O	TMEM16A inh 100 | TMEM16A reconf inactive | HEK293 Ca mobil inactive | Parental YFP cnt inactive | ClC-1 rat inh inactive
CC(C)C(NC(=O)c1c(F)cccc1F)C(=O)N1CCN(c2ncccn2)CC1 (centres undefined)	none (no result: TMEM16A inh, TLR4-MyD88 BLA)
CCC(OC(=O)c1ccc(S(C)(=O)=O)c([N+](=O)[O-])c1)C(=O)NC1C2CC3CC(C2)CC1C3 (centres undefined)	none (no result: TMEM16A inh, TLR9-MyD88 inh, GRK2 aptamer HTS, TMEM16A act, TLR4-MyD88 BLA)
CCCCOc1ccc2c(C)cc(=O)oc2c1OCCCC	TMEM16A inh 100 | TMEM16A reconf inactive | HEK293 Ca mobil inactive | Parental YFP cnt inactive | ClC-1 rat inh inactive
